Screening results deposited in PubChem by several laboratories.
RmlC RmlD mix = mixture blocks RmlC and RmlD coupled enzyme activity; RmlC/RmlD coupled enzyme inhibition, 384-well mixture HTS; inhibition, % at 5.5 µM; 110,000 tested, 0.39% active; AID 1532; in the data active means inhibition above about 30%, passing the limit was not always enough; inconclusive means no clear call, values can overlap the other calls
HIV RNase H inh-1 = inhibitors of HIV-1 reverse transcriptase RNase H; P04585; RT-RNase H RNA/DNA duplex cleavage, fluorescence; inhibition, % at 10 µM; 65,000 tested, 1.9% active; AID 565; in the data active means inhibition above about 50%
HIV RNase H inh-2 = confirmation of HIV-1 reverse transcriptase RNase H inhibitors | inhibition, % at 10 µM | 1,000 tested, 39% active | shares compounds with HIV RNase H inh-1 | Recombinant RT RNase H, fluorescent RNA/DNA duplex cleavage; in the data active means inhibition above about 48%; inconclusive means no clear call, values can overlap the other calls
* marks the source's active call; other numbers are inactive results. This is one part of a sample in which hits are shown more often than they occur.

Results for CCC(c1nnc(SCC(=O)NC23CC4CC(CC(C4)C2)C3)o1)N(C)C (stereo not drawn) ?
RmlC RmlD mix: -5

Results for COc1ccccc1NS(=O)(=O)c1ccc2oc(SC3CCOC3=O)nc2c1 (stereo not drawn) ?
RmlC RmlD mix: -11; HIV RNase H inh-1: -14

What do the screens show for `CCOc1ccc2c3c(c(=O)oc2c1OCC)CCCC3`?
RmlC RmlD mix: 3

How did COc1ccc(NC(=O)CC2Sc3ncnn3C2=O)cc1 (stereo not drawn) do in these assays?
RmlC RmlD mix: 7; HIV RNase H inh-1: 3

What do the screens show for `CCc1cc(=O)oc2cc(C)c(CN3CCCC(C)C3)c(O)c12` (stereo not drawn)?
RmlC RmlD mix: 6; HIV RNase H inh-1: 19

Results for O=C(N/N=C/c1ccc(N2CCOCC2)o1)c1cccc(C(F)(F)F)c1 ?
RmlC RmlD mix: 15

How did CN1C(=O)c2ccccc2C(C(=O)O)C1c1cccc(F)c1 (stereo not drawn) do in these assays?
RmlC RmlD mix: 8; HIV RNase H inh-1: -6

How did Cc1ccc(C2NC(=O)Cc3ccccc32)cc1 (stereo not drawn) do in these assays?
RmlC RmlD mix: 9

How did CCOC(=O)c1cccc(NC(=O)COC)c1 do in these assays?
RmlC RmlD mix: -11

What do the screens show for `Cc1ccc(-c2cc(C(=O)NC3=NCCS3)c3cc(Br)ccc3n2)o1`?
RmlC RmlD mix: 10; HIV RNase H inh-1: 95*; HIV RNase H inh-2: 80*

How did COc1cc(OC)cc(-c2cc(NC(C)=O)n[nH]2)c1 do in these assays?
RmlC RmlD mix: 2; HIV RNase H inh-1: 1

How did Cc1ccc(-c2cc(C(=O)NCCCn3ccnc3)c3cc(Br)ccc3n2)o1 do in these assays?
RmlC RmlD mix: -15; HIV RNase H inh-1: 78*; HIV RNase H inh-2: 22

Results for O=C(CSc1nnnn1C1CCCCC1)NCc1ccccc1 ?
RmlC RmlD mix: 5

What do the screens show for `COC(=O)Sc1nnc(-c2ccc(Br)cc2)o1`?
RmlC RmlD mix: 17; HIV RNase H inh-1: -6

What do the screens show for `Cc1cc(=O)[nH]c2cc(O)ccc12`?
RmlC RmlD mix: -2

How did CCOC(=O)c1c(N)sc2c1CCC1C(=O)N(C3CCCCC3)C(=O)C21 (stereo not drawn) do in these assays?
RmlC RmlD mix: -5; HIV RNase H inh-1: 74*; HIV RNase H inh-2: 68*

How did Clc1ccc(-c2ccc(-c3nn4c(-c5ccco5)nnc4s3)o2)cc1 do in these assays?
RmlC RmlD mix: -9; HIV RNase H inh-1: 99*; HIV RNase H inh-2: inconclusive

Results for COc1ccc2[nH]c3nc(SCC(=O)Nc4ccc5c(c4)OCO5)nnc3c2c1 ?
RmlC RmlD mix: 6

How did CCOC(=O)c1sc(-c2ccccc2)cc1N do in these assays?
RmlC RmlD mix: -59; HIV RNase H inh-1: -8

Results for O=C(CSc1nnc2ccccn12)N1CCc2ccccc2C1 ?
RmlC RmlD mix: -14; HIV RNase H inh-1: -9

How did CC(C)CCn1c(SCCc2ccccc2)nc2c1c(=O)[nH]c(=O)n2C do in these assays?
RmlC RmlD mix: 34; HIV RNase H inh-1: 74*; HIV RNase H inh-2: 5

What do the screens show for `Cc1ccc(S(=O)(=O)CC2CSc3nc(N)cc(=O)n32)cc1` (stereo not drawn)?
RmlC RmlD mix: 1; HIV RNase H inh-1: -14

How did COc1ccc(C2C=C(c3ccc(Cl)cc3)Nc3nc(NC(C)=O)nn32)cc1 (stereo not drawn) do in these assays?
HIV RNase H inh-1: 56*; HIV RNase H inh-2: 11

Results for O=C(Cn1nnc2c(cnn2-c2ccc(F)cc2)c1=O)OC1CCCCC1 ?
RmlC RmlD mix: 3; HIV RNase H inh-1: -8

How did CCC(Oc1ccccc1)C(=O)Nc1ccc(-c2nnc(-c3ccco3)o2)cc1 (stereo not drawn) do in these assays?
RmlC RmlD mix: -20; HIV RNase H inh-1: 11

How did O=C1CC(Cc2ccc(Cl)cc2)C(=O)N1c1ccncc1 (stereo not drawn) do in these assays?
RmlC RmlD mix: 8

What do the screens show for `O=C(CSc1nnc(-c2ccc(F)cc2)o1)N1CCN(C(=O)c2ccco2)CC1`?
RmlC RmlD mix: -13; HIV RNase H inh-1: 81*; HIV RNase H inh-2: 32

What do the screens show for `CCOC(=O)c1c(NC(=O)c2cc(C3CC3)on2)sc(C(C)=O)c1C`?
HIV RNase H inh-1: 68*; HIV RNase H inh-2: 51

What do the screens show for `CCc1ccc(NC(=O)c2ccc3c(c2)C(=O)N(Cc2ccco2)C3=O)cc1`?
RmlC RmlD mix: 5; HIV RNase H inh-1: 43

Results for Cn1ccnc1SCC(=O)c1cccc(Br)c1 ?
RmlC RmlD mix: -7

Results for CCOC(=O)c1c(N)sn(-c2ccccc2C)c1=S ?
RmlC RmlD mix: 10; HIV RNase H inh-1: 92*; HIV RNase H inh-2: 71*

How did COc1cc2[nH]c(=O)n(CCCCCC(=O)N3CCN(c4ccccc4)CC3)c(=O)c2cc1OC do in these assays?
RmlC RmlD mix: 13

Results for COC(=O)c1cc2c(ccn2-c2ccc(F)cc2)n1CC(C)C ?
RmlC RmlD mix: -180

Results for CC(C)(C)[C@H]1C=C(C(=O)N2CCN(Cc3ccc4c(c3)OCO4)CC2)O[C@@H](OCc2ccc(CO)cc2)C1 ?
RmlC RmlD mix: -10
